Values joined by “and” are separate entries in the source; they are usually repeats but may differ in a detail not shown here. Equal values may be shown once. Active and inactive are the calls of the source. The calls were made as follows: active = hit-call score of the fitted dose curve at least 0.9, where 1 is the maximum; inactive = score below 0.9.

Read-out in one assay: 3-Hydroxy-3-Methylglutaryl-CoA Synthase 2 (HMGCS2), HMGCS2 (gene 3158)
In words: LTEA_HepaRG_HMGCS2: Life Technologies and Expression Analysis (LTEA) Assay for 3-Hydroxy-3-Methylglutaryl-CoA Synthase 2 (HMGCS2) using HepaRG (AID 2283504). As to conditions: mRNA level, 48 h; actives raise or lower the signal. In short, it runs like this: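 This steatosis marker was read as HMGCS2 mRNA change in HepaRG cells treated 48 h with up to 100 uM chemical. Normalisation used housekeeping genes; activity in either direction was fitted relative to 0.5% DMSO vehicle.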
For `CSC(=O)c1cccc2nnsc12`, the outcome was inactive.

Take `c1ccc(Nc2ccccc2)cc1`: the molecule was classed as inactive.

`CCOC(=O)NCCOc1ccc(Oc2ccccc2)cc1`: the concentration at half-maximal activity (AC50) is 77.1 µM (active).

In the case of `CC(C)(c1ccc(O)cc1)c1ccc(O)cc1`, the molecule was classed as inactive.

In the case of `Oc1ccc(C(c2ccc(O)cc2)C(Cl)(Cl)Cl)cc1`, the AC50 was 92.8 µM (active).

As to `CCOC(=O)c1ccc(O)cc1`, the result was inactive.

As for `CCCCCOC(=O)COc1cc(N2C(=O)C3=C(CCCC3)C2=O)c(F)cc1Cl`, the call was inactive.

For `C[C@]12CC[C@@H]3c4ccc(O)cc4C[C@@H](CCCCCCCCCS(=O)CCCC(F)(F)C(F)(F)F)[C@H]3[C@@H]1CC[C@@H]2O` (stereo not given in full), the AC50 is 33.6 µM (active).

For `CCCCCCC(C)OC(=O)COc1nc(F)c(Cl)c(N)c1Cl` (stereo not given), the molecule was classed as inactive.

In the case of `N[C@@H](Cc1cc(I)c(Oc2ccc(O)c(I)c2)c(I)c1)C(=O)O`, the AC50 is 0.00253 µM (active).

On to `CCNc1nc(N)nc(Cl)n1`, for which the outcome was inactive.

With `COCCO`, the call was inactive.

For the molecule `CCN(Cc1c(F)cccc1Cl)c1c([N+](=O)[O-])cc(C(F)(F)F)cc1[N+](=O)[O-]`, the AC50 was 50 µM (active).

Take `CN(C)C(=O)Nc1ccc(Cl)c(Cl)c1`: the call was inactive.

With `CCCCOCCOCCOCc1cc2c(cc1CCC)OCO2`, the call was inactive.

In the case of `CCOC(=O)C(C)Oc1ccc(Oc2cnc3cc(Cl)ccc3n2)cc1` (stereo not given), the molecule was classed as inactive.

On to `CCSC(=O)N(CC(C)C)CC(C)C`, for which the call was inactive.

As to `COC(=O)CSc1cc(N=c2sc(=O)n3n2CCCC3)c(F)cc1Cl`, the molecule was classed as inactive.

Turning to `c1ccc2[nH]c(-c3cscn3)nc2c1`, the result was inactive.

Turning to `CCCCC(CC)COC(=O)c1ccccc1C(=O)O` (stereo not given), the molecule was classed as inactive.

In the case of `CCOC(=O)C(C)Oc1ccc(Oc2nc3ccc(Cl)cc3o2)cc1` (stereo not given), the result was inactive.

On to `O=C(c1ccccc1)C1CCCCC1`, for which the call was inactive.

For `COc1c(Cl)ccc(Cl)c1C(=O)O`, the molecule was called inactive.

For `CC(=O)[C@H]1CC[C@H]2[C@@H]3CCC4=CC(=O)CC[C@]4(C)[C@H]3CC[C@]12C`, the AC50 was 29.2 µM (active).

For `CC1(C)C(C=C(Cl)Cl)C1C(=O)OCc1cccc(Oc2ccccc2)c1` (stereo not given), the result was inactive.

In the case of `S=C(S)NCCNC(=S)S.[Mn+2].[S-]C([S-])=NCCN=C([S-])[S-].[Zn+2]`, the AC50 was 2.25 µM (active) and 1.36 µM (active) and 1.93 µM (active).

Read-out in the next assay: HGF (gene 3082)
In words: LTEA_HepaRG_HGF: Life Technologies and Expression Analysis (LTEA) Assay for Hepatocyte Growth Facto (HGF) using HepaRG (AID 2283505). To be noted: mRNA level, 48 h; actives raise or lower the signal. In short, it runs like this:
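Using HepaRG monolayers kept in 0.5% DMSO, chemicals were tested in duplicate over eight half-log concentrations from 100 uM for 48 h. Endpoint: HGF mRNA change relative to DMSO, normalized to ACTB/GAPDH/POLR2A.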
`CCOC(=O)NCCOc1ccc(Oc2ccccc2)cc1`: the outcome was inactive.

`Oc1ccc(C(c2ccc(O)cc2)C(Cl)(Cl)Cl)cc1`: the AC50 was 83.7 µM (active).

For `CCOC(=O)c1ccc(O)cc1`, the outcome was inactive.

In the case of `N[C@@H](Cc1cc(I)c(Oc2ccc(O)c(I)c2)c(I)c1)C(=O)O`, the call was inactive.

Take `CCNc1nc(N)nc(Cl)n1`: the result was inactive.

`COCCO`: the call was inactive.

As for `CCN(Cc1c(F)cccc1Cl)c1c([N+](=O)[O-])cc(C(F)(F)F)cc1[N+](=O)[O-]`, the molecule was classed as inactive.

With `CCCCOCCOCCOCc1cc2c(cc1CCC)OCO2`, the molecule was called inactive.

For the molecule `CCSC(=O)N(CC(C)C)CC(C)C`, the molecule was classed as inactive.

Turning to `COC(=O)CSc1cc(N=c2sc(=O)n3n2CCCC3)c(F)cc1Cl`, the outcome was inactive.

Regarding `CCCCC(CC)COC(=O)c1ccccc1C(=O)O` (stereo not given), the result was inactive.

With `COc1c(Cl)ccc(Cl)c1C(=O)O`, the call was inactive.

As to `CC1(C)C(C=C(Cl)Cl)C1C(=O)OCc1cccc(Oc2ccccc2)c1` (stereo not given), the outcome was inactive.

Read-out in a further assay: Insulin Like Growth Factor 1 (IGF1), IGF1 (gene 3479)
The assay can be described thus: LTEA_HepaRG_IGF1: Life Technologies and Expression Analysis (LTEA) Assay for Insulin Like Growth Factor 1 (IGF1) using HepaRG (AID 2283506). To be noted: mRNA level, 48 h; actives raise or lower the signal. The method in brief: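 Differentiated human HepaRG cells were dosed for 48 h in serum-free induction medium with 0.5% DMSO, eight half-log concentrations up to 100 uM, in duplicate. IGF1 mRNA was quantified by qRT-PCR normalized to ACTB, GAPDH, POLR2A; bidirectional fitting versus DMSO.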
`CSC(=O)c1cccc2nnsc12`: the result was inactive.

With `c1ccc(Nc2ccccc2)cc1`, the outcome was inactive.

In the case of `CCOC(=O)NCCOc1ccc(Oc2ccccc2)cc1`, the AC50 was 89.5 µM (active).

In the case of `CC(C)(c1ccc(O)cc1)c1ccc(O)cc1`, the outcome was inactive.

Take `Oc1ccc(C(c2ccc(O)cc2)C(Cl)(Cl)Cl)cc1`: the molecule was classed as inactive.

Take `CCOC(=O)c1ccc(O)cc1`: the call was inactive.

Regarding `CCCCCOC(=O)COc1cc(N2C(=O)C3=C(CCCC3)C2=O)c(F)cc1Cl`, the molecule was called inactive.

As for `C[C@]12CC[C@@H]3c4ccc(O)cc4C[C@@H](CCCCCCCCCS(=O)CCCC(F)(F)C(F)(F)F)[C@H]3[C@@H]1CC[C@@H]2O` (stereo not given in full), the molecule was called inactive.

For `CCCCCCC(C)OC(=O)COc1nc(F)c(Cl)c(N)c1Cl` (stereo not given), the call was inactive.

As for `N[C@@H](Cc1cc(I)c(Oc2ccc(O)c(I)c2)c(I)c1)C(=O)O`, the result was inactive.

With `CCNc1nc(N)nc(Cl)n1`, the outcome was inactive.

In the case of `COCCO`, the molecule was called inactive.

With `CCN(Cc1c(F)cccc1Cl)c1c([N+](=O)[O-])cc(C(F)(F)F)cc1[N+](=O)[O-]`, the AC50 is 50 µM (active).

With `CN(C)C(=O)Nc1ccc(Cl)c(Cl)c1`, the molecule was classed as inactive.

For `CCCCOCCOCCOCc1cc2c(cc1CCC)OCO2`, the AC50 was 21.3 µM (active).

Regarding `CCOC(=O)C(C)Oc1ccc(Oc2cnc3cc(Cl)ccc3n2)cc1` (stereo not given), the AC50 is 1.06 µM (active).

With `CCSC(=O)N(CC(C)C)CC(C)C`, the outcome was inactive.

Take `COC(=O)CSc1cc(N=c2sc(=O)n3n2CCCC3)c(F)cc1Cl`: the call was inactive.

On to `c1ccc2[nH]c(-c3cscn3)nc2c1`, for which the call was inactive.

For the molecule `CCCCC(CC)COC(=O)c1ccccc1C(=O)O` (stereo not given), the AC50 was 50.8 µM (active).

For the molecule `CCOC(=O)C(C)Oc1ccc(Oc2nc3ccc(Cl)cc3o2)cc1` (stereo not given), the AC50 is 20.2 µM (active).

Consider `O=C(c1ccccc1)C1CCCCC1`, for which the outcome was inactive.

As for `COc1c(Cl)ccc(Cl)c1C(=O)O`, the molecule was classed as inactive.

`CC(=O)[C@H]1CC[C@H]2[C@@H]3CCC4=CC(=O)CC[C@]4(C)[C@H]3CC[C@]12C`: the half-maximal activity concentration (AC50) is 32.4 µM (active).

As to `CC1(C)C(C=C(Cl)Cl)C1C(=O)OCc1cccc(Oc2ccccc2)c1` (stereo not given), the molecule was classed as inactive.

`S=C(S)NCCNC(=S)S.[Mn+2].[S-]C([S-])=NCCN=C([S-])[S-].[Zn+2]`: the AC50 is 1.35 µM (active) and 1.45 µM (active) and 2.57 µM (active).

For orientation: AC50 means the concentration at which the activity in the assay is half-maximal.
